Screening results from PubChem.
Rows were chosen to be rich in hits. Some 2.4% of all compounds tested hit in one or more screens of this group.
D2 PAM-1: human D2 receptor positive allosteric modulation | P14416 | DiscoveRx D2 beta-arrestin cells, luminescence, 90 min; 100% = 57 uM dopamine signal | potentiation, % (test concentration not listed) | 0.23% of 360,000 active; in the data active means potentiation above about 50%; inconclusive means mostly about 30% to 49%
Target sequence (P14416 whole entry, looked up): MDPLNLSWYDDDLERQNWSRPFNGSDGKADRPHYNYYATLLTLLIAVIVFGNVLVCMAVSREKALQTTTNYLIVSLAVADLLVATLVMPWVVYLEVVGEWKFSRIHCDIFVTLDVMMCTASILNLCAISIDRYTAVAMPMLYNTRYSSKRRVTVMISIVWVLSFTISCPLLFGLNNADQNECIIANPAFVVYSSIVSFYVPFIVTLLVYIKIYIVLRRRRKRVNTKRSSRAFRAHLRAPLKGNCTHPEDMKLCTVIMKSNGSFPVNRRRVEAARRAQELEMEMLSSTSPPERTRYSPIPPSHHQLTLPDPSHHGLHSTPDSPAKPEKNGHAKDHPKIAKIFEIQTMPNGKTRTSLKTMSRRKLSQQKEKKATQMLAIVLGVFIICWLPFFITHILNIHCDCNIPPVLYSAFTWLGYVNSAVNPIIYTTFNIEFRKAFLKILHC
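D2 cells co-treated with compound plus 50 nM dopamine (EC20) for 90 min at 37 deg C to detect potentiation. Beta-arrestin recruitment was read as enzyme-fragment luminescence after 1 h at ambient temperature. Full response was set by 57 uM dopamine.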
D2 antagonist: D2 dopamine receptor (human) antagonism. inhibition, % at 10 µM. HEK293 TREx D2 cells, calcium flux, dopamine EC80. 2% of 340,000 active. P14416. AID 485344; in the data active means inhibition above about 30%; inactive means below that, where a call was filed
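Overnight-induced (tetracycline, 30 C) HEK293 T-REx cells carrying force-coupled D2 receive a no-wash calcium dye, then compound, then EC80 dopamine at 180 s; signals are read kinetically throughout.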
D2 ag-1: agonists of human D2 dopamine receptor. P14416. HEK293 T-REx D2 cells, calcium flux agonist mode. activation, % at 2 µM. 0.53% of 340,000 active;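 active means activation over 3 SD above normal in the single-dose calcium agonist read, cut at about 30% in these data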
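Tetracycline-induced HEK293 T-REx cells with force-coupled D2 receptor, plated overnight at 30 C, loaded with no-wash calcium dye. After a 10 s baseline, compound was pin-added and calcium flux read kinetically for 180 s; calcium rises flagged agonists.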
D2 ag-2: activates the human D2 dopamine receptor | DiscoveRx PathHunter D2 beta-arrestin, luminescence, 90 min; 100% = 57 uM dopamine signal | AID 624465 | activation, % (test concentration not listed) | 0.084% of 360,000 active; in the data active means activation above about 40%; inconclusive means between about 15% and that limit
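DiscoveRx PathHunter D2 beta-arrestin cells (2,100/well) attached overnight, then compound-stimulated 90 min at 37 C in HBSS/10 mM HEPES/0.1% Tween-20 buffer; beta-galactosidase complementation read by luminescence after 1 h at ambient temperature. Dopamine 57 uM final (EC100) as control.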
D2 PAM-2: D2 dopamine receptor (human) potentiation | 0.34% of 340,000 active | potentiation, % at 10 µM | P14416 | HEK293 T-REx D2, calcium flux, EC20 dopamine potentiation | AID 485347;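 active means potentiation over 3 SD above the plate norm, cut at about 30% in these data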
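Primary screen. Calcium kinetics in induced HEK293 T-REx D2 cells: compound pre-addition 180 s, EC20 dopamine, 180 s more.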
D3 arrestin ag: confirmation of human D3 dopamine receptor agonists, beta-arrestin; DiscoveRx D3 beta-arrestin cells, luminescence, 90 min; AID 720506; shares compounds with D2 ag-1; 4% of 2,300 active; Potency, µM (series often up to 76.9 µM), usual class: activators; further: nearly all actives have a fitted effect of over 70% in size
D2 ag-3: D2 receptor agonism, beta-arrestin counterscreen; shares compounds with D2 ag-1; 5.9% of 2,300 active; Potency, µM (top dose mostly 76.9 µM), usual class: activators; DiscoveRx PathHunter D2 beta-arrestin, luminescence, 90 min; response scale: percent relative to full dopamine signal; AID 720507; further: nearly all actives have a fitted effect of over 70% in size
Of the large screens only hits and unclear results are named; the others gave an inactive call (follow-up assays come after a bar, where shown); ! = not confirmed by another sample. Unless noted, the call rests on the fitted dose curve; in most records, active means well fitted activation curve with a large enough effect; inconclusive means small, poorly fitted or top-dose-only effect; inactive means flat fitted curve, though single readings scatter.

CN1CCN(c2csc3ccc(F)cc3c2=O)CC1	none (no result: D2 PAM-1, D2 antagonist, D2 ag-1, D2 ag-2)
CCOC(=O)c1ccc(N2C(=O)CC(N3CC=C(c4ccc(F)cc4)CC3)C2=O)cc1 (stereo not drawn)	none
Cc1cc(-n2c(/C=C/c3cccs3)nc3ccccc3c2=O)ccc1Br	none (no result: D2 PAM-1, D2 antagonist, D2 ag-2)
O=C(Nc1cc(C(F)(F)F)cc(C(F)(F)F)c1)c1cccn(Cc2ccccc2Cl)c1=O	none (no result: D2 PAM-1, D2 antagonist, D2 ag-2)
O=C1CN=C(c2ccccc2)c2cc(Cl)ccc2N1Cc1ccc(Cl)cc1	none (no result: D2 PAM-1, D2 antagonist, D2 ag-2)
CCN(CC)CCCC(C)N=C(c1ccccc1)c1c(O)n(C)c(=O)n(C)c1=O (stereo not drawn)	D2 antagonist 69, D2 ag-1 38 | D3 arrestin ag inactive | D2 ag-3 inactive
Cc1ccc2c(c1)C(Cc1nc3ccccc3c(=O)n1-c1ccc(Br)cc1)C(=O)N2 (stereo not drawn)	none (no result: D2 PAM-1, D2 antagonist, D2 ag-1, D2 ag-2)
Fc1ccccc1CNCCc1c[nH]c2ccccc12	none | D3 arrestin ag inactive | D2 ag-3 inactive
O=[N+]([O-])c1cccc(O)c1	D2 antagonist 36.1 | D3 arrestin ag inactive | D2 ag-3 inactive
CC[C@@H](CO)NC(=O)[C@@H]1C=C2c3cccc4c3c(cn4C)C[C@H]2N(C)C1	D2 antagonist 47, D2 ag-1 54! | D3 arrestin ag inconclusive | D2 ag-3 inactive
COc1ccccc1N1CCN(Cc2ccccc2)CC1	D2 antagonist 97, D2 ag-1 31 | D3 arrestin ag inactive | D2 ag-3 inactive
CCCN1CCCC(C(=O)c2cc(C)c(OC)c(C)c2)C1 (stereo not drawn)	D2 antagonist 86.3
COc1ccc(N2C(=O)NC(=O)/C(=C/c3ccc(N4CCOCC4)cc3)C2=O)cc1	none (no result: D2 PAM-1, D2 ag-2)
NC(=O)c1ccc(OCCC(O)N2CC=C(c3ccc(F)cc3)CC2)cc1 (stereo not drawn)	D2 antagonist 65, D2 ag-1 35 | D3 arrestin ag inconclusive | D2 ag-3 inconclusive
COC(=O)C(O)(c1ccc(NC(=S)NC(=O)c2ccc(Cl)cc2Cl)c(C)c1)C(F)(F)F (stereo not drawn)	none
CC(C)C[C@H]1C(=O)N2CCCC2[C@]2(O)O[C@](NC(=O)[C@@H]3C=C4c5cccc6[nH]cc(c56)CC4N(C)C3)(C(C)C)C(=O)N12 (stereo partly drawn)	D2 PAM-1 54, D2 antagonist 78, D2 ag-1 73, D2 ag-2 122 | D3 arrestin ag inconclusive | D2 ag-3 0.28µM
O=C1CC(c2c(F)cccc2Cl)c2c(c3ccccc3oc2=O)O1 (stereo not drawn)	none (no result: D2 PAM-1, D2 antagonist, D2 ag-2)
CC(C)[C@@]1(NC(=O)[C@@H]2C[C@@H]3c4cccc5[nH]cc(c45)C[C@H]3N(C)C2)O[C@@]2(O)[C@@H]3CCCN3C(=O)[C@H](Cc3ccccc3)N2C1=O	D2 antagonist 101, D2 ag-1 91 | D3 arrestin ag inactive | D2 ag-3 inconclusive
COc1ccccc1N1CCN(Cc2c(F)cccc2Cl)CC1	none
COc1cc(C)c(CN2CC=C(c3ccc(F)cc3)CC2)cc1C	D2 antagonist 83.9
CCn1c(CN2CCN(C)CC2)nc2ccccc21	none (no result: D2 PAM-1, D2 antagonist, D2 ag-2, D2 PAM-2)
COC(=O)C1=C(c2ccccc2OCc2ccccc2)C[C@@H]2CC[C@H]1N2C(=O)NCc1cccc(F)c1	none
CN1C(=O)CC(c2ccccc2)Nc2ccccc21 (stereo not drawn)	none | D3 arrestin ag inactive | D2 ag-3 inactive
c1cnc2c(c1)ncn2C1CCNCC1	none (no result: D2 PAM-1, D2 antagonist, D2 ag-2)
COc1ccc(-c2nc(CN3C(=O)CN=C(c4ccccc4)c4cc(Cl)ccc43)c(C)o2)cc1	none (no result: D2 PAM-1, D2 antagonist, D2 ag-2, D2 PAM-2)
CCOC(=O)C(O)(c1ccc(NC(=S)NC(=O)c2ccc(Cl)cc2Cl)c(C)c1)C(F)(F)F (stereo not drawn)	none | D3 arrestin ag inactive | D2 ag-3 inactive
Cn1c(=O)oc2cc(S(=O)(=O)NCCN3CCN(c4ccccc4)CC3)ccc21	D2 antagonist 65, D2 ag-1 71 | D3 arrestin ag inactive | D2 ag-3 inconclusive
COc1cc(/C=C/c2nc3ccccc3c(=O)n2-c2ccc(Br)c(C)c2)ccc1O	none (no result: D2 PAM-1, D2 antagonist, D2 ag-2, D2 PAM-2)
